High-throughput results as filed in PubChem BioAssay.
PvdQ inh – P. aeruginosa PvdQ acylase inhibition; purified PvdQ acylase, fluorescence plate reader; inhibition, % at 10 µM; hit rate 0.063% among 340,000; in the data active means inhibition above about 30%, passing the limit was not always enough; inconclusive means no clear call, values can overlap the other calls;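 further: 0% = vehicle neutral wells and 100% = reference inhibitor wells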
SUMO Mot1 rescue – inhibitors of SUMOylation pathway: yeast Mot1-301 growth rescue; S. cerevisiae Mot1-301 growth rescue, ATP luminescence, 38.5C; percent above DMSO median, 100 means doubled; growth rescue, % at 18.8 µM; hit rate 1% among 320,000; AID 2716;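 active means every valid replicate shows activation above 250% relative to neutral control wells; inactive means the rest, any valid replicate at or below 250%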;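 further: OY570 slx delta 5 strain wells were the positive control but not used for scaling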
JMJD2C inh – human JMJD2C demethylase inhibition. Q9H3R0. GST-JMJD2C(1-420) H3K9me3 demethylation, DELFIA europium. inhibition, % at 2.35 µM. hit rate 0.069% among 330,000;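 active means more than half of a compound's replicate wells show inhibition beyond 50%, single wells judged on their own value; inconclusive means some, but no more than half, of replicates pass 50% inhibition; inactive means no replicate passes 50% inhibition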;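 further: signal counts dimethyl H3K9 product captured on neutravidin plate; 0% = median of DMSO wells and 100% = 0.3 times that DMSO median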
HDAC3 inhib – blocks human histone deacetylase 3; O15379; recombinant HDAC3, fluorogenic peptide/trypsin coupled, fluorescence; inhibition, % at 8.3 µM; hit rate 0.15% among 320,000; AID 2718; in the data active means inhibition above about 26%, passing the limit was not always enough; inconclusive means no clear call, values can overlap the other calls
pCIP destab – compounds decreasing mouse p/CIP protein stability; decrease of EGFP signal, % at 10 µM; Q05BA5; hit rate 0.01% among 290,000; AID 1984; F442A p/CIP-EGFP cells, EGFP fluorescence, 16 h;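 active means EGFP signal decrease of at least 30% at 10 µM or well 3 SD below plate mean, unless failing retest; inactive means the rest, including hits failing retest or dose response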
Target sequence (Q05BA5 1-1403): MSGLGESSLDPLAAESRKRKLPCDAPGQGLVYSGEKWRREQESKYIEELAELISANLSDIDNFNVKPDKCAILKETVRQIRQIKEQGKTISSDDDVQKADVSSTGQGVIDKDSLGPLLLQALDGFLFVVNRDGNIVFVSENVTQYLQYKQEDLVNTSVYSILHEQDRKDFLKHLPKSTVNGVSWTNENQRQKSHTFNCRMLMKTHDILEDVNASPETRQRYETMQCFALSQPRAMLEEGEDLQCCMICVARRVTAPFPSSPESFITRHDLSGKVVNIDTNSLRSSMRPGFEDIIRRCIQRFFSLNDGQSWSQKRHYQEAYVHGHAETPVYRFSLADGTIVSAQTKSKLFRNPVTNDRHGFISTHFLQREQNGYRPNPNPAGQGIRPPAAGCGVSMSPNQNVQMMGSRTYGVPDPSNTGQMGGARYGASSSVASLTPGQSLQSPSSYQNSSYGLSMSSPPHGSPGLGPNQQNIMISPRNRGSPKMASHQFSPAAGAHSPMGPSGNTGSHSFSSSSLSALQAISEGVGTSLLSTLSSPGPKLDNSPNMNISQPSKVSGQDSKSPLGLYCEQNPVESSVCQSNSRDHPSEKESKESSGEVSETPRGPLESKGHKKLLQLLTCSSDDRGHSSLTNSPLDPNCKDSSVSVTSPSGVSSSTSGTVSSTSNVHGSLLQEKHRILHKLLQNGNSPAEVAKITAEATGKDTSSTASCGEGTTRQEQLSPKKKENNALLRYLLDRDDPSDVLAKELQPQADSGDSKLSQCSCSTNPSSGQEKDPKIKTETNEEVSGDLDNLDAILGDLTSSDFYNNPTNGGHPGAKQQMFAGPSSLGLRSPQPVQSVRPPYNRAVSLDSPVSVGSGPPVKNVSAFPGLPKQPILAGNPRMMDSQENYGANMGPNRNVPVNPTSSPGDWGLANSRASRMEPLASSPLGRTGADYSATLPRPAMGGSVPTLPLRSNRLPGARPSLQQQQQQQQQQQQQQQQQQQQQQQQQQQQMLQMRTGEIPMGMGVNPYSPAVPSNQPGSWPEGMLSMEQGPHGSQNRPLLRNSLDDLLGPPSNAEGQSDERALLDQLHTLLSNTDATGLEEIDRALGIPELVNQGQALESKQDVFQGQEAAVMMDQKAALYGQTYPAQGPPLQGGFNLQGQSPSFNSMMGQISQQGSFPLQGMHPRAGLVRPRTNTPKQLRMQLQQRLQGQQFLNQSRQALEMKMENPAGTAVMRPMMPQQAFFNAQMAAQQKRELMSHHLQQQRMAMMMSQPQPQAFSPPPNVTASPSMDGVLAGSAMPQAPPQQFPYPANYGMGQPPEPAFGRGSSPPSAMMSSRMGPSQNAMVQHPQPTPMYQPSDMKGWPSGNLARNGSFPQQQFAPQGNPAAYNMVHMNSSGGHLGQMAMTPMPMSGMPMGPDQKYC
PHOSPHO1 inh – inhibitors of human PHOSPHO1 phosphatase. Q8TCT1. recombinant PHOSPHO1, absorbance phosphatase assay. inhibition, % at 13.3 µM. hit rate 1.1% among 290,000. AID 1565; in the data active means inhibition above about 60%
Yeast Mot1 SUMO – inhibits SUMO pathway, affecting Mot1-301 yeast growth. shares compounds with SUMO Mot1 rescue. S. cerevisiae Mot1-301 galactose growth, ATP luminescence, 24 h; -100 = growth of slx-deleted rescue strain. growth activity, percent, % at 42 µM. 2,300 tested, under 10 active. AID 493004;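 active means Signal drops as the depositor expects, and the fitted half-maximal dose is no more than ten times the top valid tested dose; inconclusive means Poor fit, or a flat curve whose signal drops by 30% to 70%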;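 further: more negative values mean stronger growth rescue toward the control strain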
The depositor's hits bear a star; i = inactive; ? = inconclusive; . = no result shown; + = active, no number. This is a sample that favours compounds with a hit; in the whole collection about 2.2% have one here.

SMILES	PvdQ inh	SUMO Mot1 rescue	JMJD2C inh	HDAC3 inhib	pCIP destab	PHOSPHO1 inh	Yeast Mot1 SUMO
O=C(Cc1cccs1)N1CCCC(c2nc3c(nnn3Cc3ccc(F)cc3)c(=O)[nH]2)C1 (stereo not drawn)	-2.1	532.9*	-46.3	-3.0	-2.1	-5.2	0.5
Cc1n[nH]c(=S)n1Cc1ccccc1	-0.4	145.7	7.6	-4.2	-4.9	7.5	.
Cc1cc(C)c(NC(=O)CCN2CCN(Cc3ccccc3)CC2)c(C)c1	-9.8	465.1*	-7.8	-5.1	.	.	0.0
COc1cccc(C(=O)N2CCN(S(=O)(=O)Cc3ccccc3)CC2)c1OC	-8.4	530.0*	-28.8	1.1	1.8	26.6	0.3
CCCCn1c(N)c(N(CC(C)C)C(=O)CSCC(=O)Nc2cccc(C)c2)c(=O)[nH]c1=O	3.4	366.3*	12.3	-4.6	.	.	-0.1
CC(C)[C@H](NC(=O)c1ccccc1)C(=O)OCC(=O)Nc1sccc1C(N)=O	2.1	-11.2	4.8	3.9	.	.	.
O=C(COC(=O)c1c(F)cccc1F)c1ccc[nH]1	.	595.9*	-0.2	.	-8.6	-3.6	-0.1
Cc1cc(C)nc(Nc2cccc(Cl)c2)n1	-3.9	0.2	-2.6	1.6	8.6	.	.
COc1ccc(C)cc1NC(=S)N1CCN(c2ccccn2)CC1	-6.8	512.7*	-6.8	-2.3	-0.1	-11.4	0.8
COc1ccc(CC(=O)NNC(=O)COc2ccc(Cl)cc2C)cc1S(=O)(=O)N1CCOCC1	-2.3	12.5	9.3	2.7	.	.	.
COc1ccccc1-c1c(C)oc2c(CN3CCCCC3C)c(O)ccc2c1=O (stereo not drawn)	-22.4	-7.2	4.6	-74.6	4.7	19.9	.
O=C(Oc1ccccc1N1C(=O)C2CC=CCC2C1=O)c1ccc(Br)cc1 (stereo not drawn)	-7.3	549.1*	5.9	-5.0	-1.4	5.7	-0.2
Cc1cc(C(F)F)n2ncc(C(=O)NCCc3ccc(Cl)cc3)c2n1	-20.4	539.8*	10.6	5.6	0.3	0.2	-0.3
CC1CN(Cc2ccccc2)c2nc3c(c(=O)[nH]c(=O)n3C)n2C1 (stereo not drawn)	10.8	475.2*	1.9	-3.5	1.0	46.6	0.0
COc1cccc(NC(=S)N2CCN(C)CC2)c1	-2.1	-3.0	-18.1	3.1	-13.0	34.8	.
Nc1nc(-c2ccc(Cl)cc2)nc(-c2ccc(Cl)cc2)n1	-4.5	941.9*	7.4	.	-4.4	14.9	0.4
C=CCN1C(=O)/C(=C\c2ccc(C)cc2)N=C1SCC(=O)NCCC	-2.8	+	26.0	-6.6	-9.6	7.8	0.1
O=C(CSc1nc2ncccc2[nH]1)NC1CCCCC1	-3.3	929.4*	0.2	6.1	-9.0	10.8	0.3
O=C(Nc1cccc(C(=O)Nc2ccc(F)cc2F)c1)c1ccccc1	-3.4	+	13.1	-0.6	2.5	8.3	-1.2
Cc1c(NC(=S)NC(=O)c2ccc(Cl)cc2)c(=O)n(-c2ccccc2)n1C	-4.7	-15.7	-7.3	3.9	.	.	.
CN(C(=O)c1nn(C)c2c1CSc1ccccc1-2)c1ccccc1Cl	1.4	-10.8	-0.3	-0.5	-11.2	7.5	.
Cc1ccc(CSCCNC(=O)c2ccc(NS(C)(=O)=O)cc2)cc1	-14.7	453.3*	4.8	-1.9	-1.1	32.2	-0.3
COCC(C)n1c(C)cc(C(=O)CSc2ccc(NC(C)=O)cc2)c1C (stereo not drawn)	-8.9	+	10.0	0.0	-0.5	34.9	-0.5
CN(C)C(=O)c1cc(C(=O)c2ccc(F)cc2F)c[nH]1	-11.4	2.3	3.6	2.3	-4.0	15.6	.
O=C1c2ccccc2C(O)(c2ccccc2)N1c1ccncc1 (stereo not drawn)	-4.7	-8.0	9.5	2.9	4.6	14.9	.
SMILES	PvdQ inh	SUMO Mot1 rescue	JMJD2C inh	HDAC3 inhib	pCIP destab	PHOSPHO1 inh	Yeast Mot1 SUMO
Cc1ccccc1NC(=O)Cc1nc(COC(=O)CCNS(=O)(=O)c2ccccc2)cs1	-2.4	13.5	-9.1	-1.2	.	.	.
CN(CC(=O)Nc1sccc1C#N)Cc1ccccc1	-18.0	486.6*	-0.2	2.5	-10.8	2.6	0.0
CCOC(=O)c1c(NC(=O)CN2C(=O)C(=O)N(CC(C)C)C2=O)sc(C)c1CC	-2.2	80.2	32.8	-1.9	.	.	.
O=C(NCCc1ccccc1)c1ccc(NC(=O)C2CCC2)cc1	8.4	.	.	.	.	.	.
N#CCN(N=Nc1ccccc1)c1ccccc1	74.8*	616.8*	-9.5	-5.5	-18.5	.	0.6
COc1cc2c(=O)n(-c3ccc(C)cc3)c(=O)n(CC(=O)c3ccc4c(c3)OCO4)c2cc1OC	-13.6	694.4*	3.6	-1.0	-18.1	-10.2	0.0
Cc1ccc(S(=O)(=O)N2CCN(Cc3cc(C(C)(C)C)ccc3O)CC2)cc1	-20.9	i	7.3	7.6	-8.3	40.3	.
COc1cc(S(=O)(=O)N2CCN(c3ccccc3)CC2)ccc1F	-14.6	646.6*	1.0	-15.4	6.5	-20.7	0.1
OC(COc1ccccc1)Cn1c2ccccc2c2ccccc21 (stereo not drawn)	-8.9	373.8*	0.9	10.9	-3.7	-12.5	-0.5
Cc1ccc(NC(=O)CSc2nc3nc(C)c(Br)cc3[nH]2)cc1F	-16.0	-4.9	3.0	-2.9	1.2	19.9	.
CC(=O)Nc1c2c(nn1-c1ccc(C)cc1C)CSC2	16.7	39.4	5.6	4.8	-15.5	-2.2	.
CC(C)Cn1c(=O)[nH]c2ccccc21	-6.2	9.5	11.3	0.0	4.4	12.5	.
O=C(NC1CSCC1OC(=O)c1ccccc1)c1ccccc1 (stereo not drawn)	-9.9	82.5	-7.5	5.5	-7.9	48.3	.
CCN(CC)c1nc(C)c2c(c1C#N)CC(C)(C)OC2	-18.6	0.7	7.0	-6.5	-6.8	15.2	.
CCn1c(-c2ccco2)n[nH]c1=S	-12.0	5.7	-8.4	-3.8	7.9	41.4	.
O=C(COc1ccccc1Cl)c1ccc[nH]1	-8.0	788.5*	-7.9	11.0	0.1	28.3	1.4
Cc1cccc(N2CC(=O)N(c3cccc(C)c3)CC2=O)c1	0.8	-11.5	16.7	-9.3	-0.5	-2.9	.
O=C(CCSc1nnnn1-c1ccccc1)N1CCOCC1	-17.2	687.5*	-12.1	0.5	-4.3	-5.7	0.7
COCCNCc1ccccc1	-17.0	646.6*	-5.9	-12.2	-2.7	-8.7	0.1
